High-throughput results: PubChem, National Center for Advancing Translational Sciences (NCATS)
The list is not random: actives were taken first. Their share in the collection is about 10%.
Luciferase inh = inhibitors of firefly (Photinus pyralis) luciferase | P08659 | purified P. pyralis luciferase, luminescence, biochemical | Potency, µM (doses to about 115 µM), usual class: inhibitors | 2.5% of 76,000 active; also: nearly all actives have a fitted effect of over 65% in size
Target sequence (P08659 whole entry, looked up): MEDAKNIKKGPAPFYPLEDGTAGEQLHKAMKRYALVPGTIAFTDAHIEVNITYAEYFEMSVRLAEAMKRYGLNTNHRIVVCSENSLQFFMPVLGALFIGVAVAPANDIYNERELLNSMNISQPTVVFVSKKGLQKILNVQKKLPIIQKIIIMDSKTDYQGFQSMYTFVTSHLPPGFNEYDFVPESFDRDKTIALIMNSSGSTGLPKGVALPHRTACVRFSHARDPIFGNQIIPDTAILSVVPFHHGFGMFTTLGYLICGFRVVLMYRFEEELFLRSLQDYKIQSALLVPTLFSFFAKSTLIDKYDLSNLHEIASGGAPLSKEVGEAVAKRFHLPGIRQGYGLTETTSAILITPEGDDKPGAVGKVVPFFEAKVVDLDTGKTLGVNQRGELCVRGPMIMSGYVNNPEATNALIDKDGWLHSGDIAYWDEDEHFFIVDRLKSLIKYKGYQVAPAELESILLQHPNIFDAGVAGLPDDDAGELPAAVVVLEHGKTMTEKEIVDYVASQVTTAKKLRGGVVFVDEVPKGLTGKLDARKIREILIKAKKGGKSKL
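Purified 10nM P. pyralis luciferase with 10uM D-luciferin and 10uM ATP in 50mM Tris acetate pH 7.5, 10mM Mg acetate, 0.01% Tween-20, 0.05% BSA. qHTS titration; luminescence read by CCD imager.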
NIH3T3 tox = kills NIH 3T3 cells. NIH 3T3 viability, CellTiter-Glo ATP luminescence, 48-72 h. Potency, µM (titrated, usually from 96.7 µM), hits mostly inhibitors. 4.3% of 94,000 active. AID 1345082; also: nearly all actives have a fitted effect of over 55% in size
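Mouse fibroblast NIH 3T3 cells, 400 per well, received compound via pintool and were incubated for 48 or 72 hr prior to CellTiter-Glo ATP luminescence measurement.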
GPT2 inh = blocks human glutamate pyruvate transaminase 2; 0.25% of 100,000 active; Potency, µM (top dose mostly 57.7 µM), actives largely listed as inhibitors; Recombinant GPT2, coupled pyruvate oxidase/HRP Amplex Red fluorescence; Q8TD30; also: nearly all actives have a fitted effect of over 60% in size
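Inhibition is scored from Amplex Red fluorescence generated when pyruvate oxidase and HRP act on pyruvate released by GPT2. Reactions contain 10ng/uL enzyme, 250uM a-KG and 2mM L-alanine and run 30 min at room temperature.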
NPR1 antag = antagonists of human natriuretic peptide receptor Npr1. P16066. HEK293 hNpr1 GloSensor cGMP, ANP-stimulated luminescence. Potency, µM (titrated, usually from 46.3 µM), most hits filed as inhibitors. 1.6% of 76,000 active; calls by dose curve; also: nearly all actives have a fitted effect of over 60% in size
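Compound pre-incubated 30 min at room temperature on GloSensor-loaded HEK293 cells stably carrying hNpr1 and the pGS-40F cGMP biosensor. Stimulation uses hNppA at 0.1 nM final; luminescence is taken at baseline and 20 min post-agonist.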
HEK293 tox = HEK 293 cell cytotoxicity. HEK 293 viability, ATP luminescence (CellTiter-Glo), 48-72 h. AID 1345083. Potency, µM (highest dose often 115 µM), most hits filed as inhibitors. 6.6% of 94,000 active; also: nearly all actives have a fitted effect of over 60% in size
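CellTiter-Glo luminescence (cellular ATP) was read after 48 or 72 hr of compound exposure at 37 degree Celsius. Cells were HEK 293 plated at 250 cells/well.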
A number is an active result; 0 = inactive; ? = inconclusive; - = no result given. Unless noted, calls follow the shape of the dose curve; as a rule, active = well fitted curve in the direction sought with a large enough effect; inconclusive = small, poorly fitted or top-dose-only effect, or another doubt; inactive = no such curve, though single readings can be large; an effect the other way counts as inactive or inconclusive.

SMILES	Luciferase inh	NIH3T3 tox	GPT2 inh	NPR1 antag	HEK293 tox
O=C(NC1CCN(c2cc(-c3ccc(F)cc3)[nH]n2)C1)c1c[nH]c2ccccc12 (centres undefined)	0	31.6µM	?	0	39.8µM
COc1ccc(NC(=O)c2ccc3c(c2)N(C)C2CCCCCN2C3=O)cc1 (centres undefined)	?	?	0	0	?
CC(=O)NCCNC(=O)[C@@H]1Cc2cn(Cc3cc(C)on3)c3cccc(c23)[C@H](CC(C)C)N1	0	0	0	0	?
Cn1cc(CN2CCOC[C@H]2c2ncc(-c3ccc(F)cc3F)[nH]2)c2ccccc21	0	50.1µM	0	0	50.1µM
COc1ccccc1C(=O)NC1CCN(Cc2cccc(-c3ccccc3OC)c2)CC1	-	?	0	-	44.7µM
O=C(Cc1ccc(F)cc1)NC1CCN(c2ccc3nnc(C4CC4)n3n2)CC1	-	?	-	-	0
COc1cccc([S+](=O)([O-])N2CCC3(CC2)NC(=O)c2ccccc2O3)c1	0	?	0	?	40µM
O=C(NC[C@H]1Cn2c(-c3ccc(F)cc3)cnc2CO1)c1ccc(Cl)cc1	?	?	0	18µM	89µM
CC1=C[C@@H](CN2CCC[C@H]2CO)[C@H](C(C)C)C[C@H]1Cc1nnc(-c2cncn2C)o1	0	100µM	0	0	?
COc1ccc(-c2ccc(NC(=O)c3ccc(F)cc3)cc2)nn1	-	0	-	-	0
CCOC(=O)[C@@H]1[C@@H](O)C(=O)N(Cc2ccccc2)C12CCN(C(=O)N(C)C)CC2	-	?	-	-	0
COc1ccccc1-c1cccc(CN2CCCC(C(=O)N3CCCC3)C2)c1 (centres undefined)	-	?	0	-	?
O=C(NC1CCN(c2ccc3nnc(-c4ccccc4)n3n2)C1)c1ccc(Cl)cc1 (centres undefined)	-	0	-	-	0
COc1ccccc1-c1cccc(C(=O)N2CCN(C(=O)c3ccccc3Cl)CC2)c1	-	?	0	-	?
COCc1ncc(C)n1CCC1CCN(C(=O)c2cccnc2C)CC1	-	0	0	-	0
CC(CN)(CN1CCOCC1)c1ccccn1 (centres undefined)	-	0	0	-	0
COC(=O)CNC(=O)c1cc(-c2ccccc2F)nc2c1cnn2C	-	?	-	-	0
c1ccc(CN2CC[C@H](c3nc4ccccc4o3)C2)nc1	0	?	?	0	0
COCCCNC(=O)c1cnc2n[nH]c(-c3ccccc3)c2n1	0	?	?	0	100µM
O=C1N(CC2CC2)CCOC12CCN(Cc1ccc(F)c(Cl)c1)CC2	0	0	0	0	?
CSc1ccc(-c2cccc(C(=O)NCC(=O)NCc3cccnc3)c2)cc1	-	?	0	-	22µM
COCCn1c(=O)c(C(=O)NCc2cccc(OC)c2)nc2cccnc21	-	0	0	-	0
O=C(CNC(=O)c1cccc(-c2ccc(C(F)(F)F)cc2)c1)NCCc1ccc(Cl)cc1	-	0	0	-	16µM
CCNc1nccc(N2CCC(CC(=O)N3CCN(c4ccccc4F)CC3)CC2)n1	0	18µM	0	0	?
O=C1COc2ccc(OCc3ccccc3)nc2CN1CCOc1ccccc1	0	?	0	?	89.1µM
SMILES	Luciferase inh	NIH3T3 tox	GPT2 inh	NPR1 antag	HEK293 tox
O=C(CCc1ccccc1)N1CC(Oc2ccccc2-c2nc(-c3ccccc3)no2)C1	-	35µM	0	-	40µM
COc1ccccc1CNC(=O)C1CCN(C(=O)c2nnn3c2COC(c2ccc(C)cc2)C3)CC1 (centres undefined)	17.8µM	0	0	0	0
COCCNC(=O)c1ccc(OC2CCN(C(C)CCSC)CC2)c(Cl)c1 (centres undefined)	0	?	0	0	0
O=C(N[C@@H]1CN(Cc2cccc(F)c2)C[C@H]1CO)c1ccccc1	0	?	0	0	7.1µM
Cc1cc(S(=O)(=O)N2CCC(n3cnnc3-c3ccccc3)CC2)ccc1F	0	0	0	0	0
CN(C)c1cccc(-c2nccc3c(=O)cc(N(C)C4CCOCC4)oc23)c1	0	?	0	0	0
COC(=O)[C@@H]1Cc2c([nH]c3ccccc23)[C@H]2C[C@H](N3CCCCC3)C[C@@H](c3ccccc3F)N21	0	28.2µM	0	0	?
CN(C)Cc1cc(CC2(NCc3ccc(C#N)cc3)COC2)no1	0	0	0	0	0
Cc1nccn1-c1ccc(NC(=O)C2CCCN(c3ncccc3C#N)C2)cc1 (centres undefined)	0	?	0	0	39.8µM
CSc1ccc(-c2cccc(CN3CCC(NC(=O)c4ccccc4)CC3)c2)cc1	-	0	-	-	0
O=C(C1CCc2nnc(C3CCN([S+](=O)([O-])c4ccccc4Cl)CC3)n21)N1CCCCC1 (centres undefined)	-	0	0	-	0
O=C(NCc1ccc(Cl)cc1)c1cc(-c2ccc(Cl)cc2Cl)c2nncn2n1	-	35µM	0	-	?
O=C(Nc1ccccc1)c1nnn2c1CN(Cc1ccccc1)C(=O)CC2	0	100µM	0	0	0
CN1CCN(c2ncnc3sc4c(c23)CCN(Cc2ccco2)C4)CC1	0	0	0	0	0
CCN(Cc1cccc(OCCO)c1)CC1CCCN(CCc2cccc(OC)c2)C1 (centres undefined)	0	?	0	0	?
COc1ccc(CN2CC(CN[S+](=O)([O-])c3ccccc3)C3(C2)CN(c2ccccc2)C3)cc1O (centres undefined)	0	22µM	0	0	?
Cn1ccc2c(C(=O)NCC3CCC(=O)N3)nc(-c3ccccc3)cc21 (centres undefined)	0	50µM	0	0	0
CN1c2cc(C(=O)Nc3cccc(OC(F)(F)F)c3)ccc2C(=O)N2CCCCCC21 (centres undefined)	0	0	0	0	?
FC(F)(F)c1ccc(O[C@H]2COCCN(CC3CCCC3)C2)cc1	0	89µM	0	0	112µM
CCNC(=O)N[C@H]1CO[C@H]2[C@@H]1OC[C@@H]2Nc1nccc(-c2ccc(OC)cc2)n1	0	?	0	0	?
O=C(c1ccc(Cl)nc1)N1CCN(c2nccc(Nc3ccccc3Cl)n2)CC1	-	?	0	-	?
NC(=O)Cc1c[nH]c2ncc(-c3ccc4c(c3)OCO4)cc12	63µM	45µM	0	0	0
O=c1cc(C2=CCOCC2)oc2c(-c3cccc4[nH]ccc34)nccc12	0	?	0	0	40µM
Cc1noc(C)c1-c1cc2c(cc(C)n2C)c(-c2ccc(CO)cc2)n1	0	32µM	0	0	?
C=CCC1(CO)CCCN(Cc2cc(C3CCCCC3)no2)C1 (centres undefined)	0	?	0	0	40µM
CN(C)CCNC(=O)c1nc2nc(-c3ccccc3)c(-c3ccccc3F)cc2n1C	0	35µM	0	?	50µM
O=C(NCc1ccccc1F)C1CCCN(Cc2cccc(-c3ccc(F)cc3F)c2)C1 (centres undefined)	-	?	0	-	?
